Assay results taken from PubChem BioAssay AID624330 (Southern Research Specialized Biocontainment Screening …, 2012).
Among all 340,000 compounds or so, about 2,100 (0.62%) were called active. Only a sample is shown. Potency and affinity values are given separately. Values without a mark were called inactive.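 The calls were made as follows: active = first-screen hits whose inhibition reached a set limit at any dose in the follow-up dose series; inconclusive = inhibition above the set first-screen limit but never retested; inactive = the rest.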

target: Rac GTPase-activating protein 1 (Homo sapiens) (UniProt Q9H0H5); experiment: MgcRacGAP GTPase-activating activity inhibitors, confirmation, biochemical, ADP Hunter fluorescence, primary and confirmatory (AID 624330); conditions: MgcRacGAP-stimulated Rac1 GTP hydrolysis, at 30 µM, stronger effect = higher value, GST-tagged Rac1 F28L mutant substrate;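 also: fluorescence reports GDP produced by GAP-driven GTP hydrolysis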
Sequence (Q9H0H5 whole entry, looked up): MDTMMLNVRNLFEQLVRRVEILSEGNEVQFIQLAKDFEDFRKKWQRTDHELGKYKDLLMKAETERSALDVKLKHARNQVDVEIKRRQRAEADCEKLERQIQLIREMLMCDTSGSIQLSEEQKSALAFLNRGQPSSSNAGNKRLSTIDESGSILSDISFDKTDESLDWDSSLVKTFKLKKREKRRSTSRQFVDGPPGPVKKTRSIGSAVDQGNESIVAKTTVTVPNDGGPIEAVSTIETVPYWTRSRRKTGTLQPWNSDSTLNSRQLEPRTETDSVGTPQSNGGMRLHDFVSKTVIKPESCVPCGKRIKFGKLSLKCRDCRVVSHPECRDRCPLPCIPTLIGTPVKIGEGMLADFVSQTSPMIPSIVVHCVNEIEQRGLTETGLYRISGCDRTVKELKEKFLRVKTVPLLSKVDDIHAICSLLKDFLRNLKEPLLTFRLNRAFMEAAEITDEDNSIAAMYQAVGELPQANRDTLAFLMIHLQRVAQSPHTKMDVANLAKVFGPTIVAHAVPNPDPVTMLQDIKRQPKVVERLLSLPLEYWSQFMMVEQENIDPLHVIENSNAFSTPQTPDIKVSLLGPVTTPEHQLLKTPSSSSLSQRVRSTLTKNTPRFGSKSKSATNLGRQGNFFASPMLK

Row | SMILES | inhibition [%]
1 | COc1ccccc1CN1CCNC(=O)C1CC(=O)NCCc1cnccn1 (stereo not given) | 4.17
2 | COc1ccccc1/C=N/NC(=O)C(C)Cn1cnc2ccccc21 (stereo not given) | 2.07
3 | COc1cc(NC(c2ccccc2)c2ccccc2)cc(OC)c1OC | 11
4 | COc1cc(C(=O)NC(c2ccccc2)c2ccccc2)cc(OC)c1C | 2.28
5 | O=C(OCC(=O)N1CCN(S(=O)(=O)c2ccc(Cl)cc2)CC1)c1cccc(OC(F)F)c1 | 5.16
6 | O=C(c1ccc(O)c(Br)c1)c1cc(Br)ccc1O | 4.27
7 | O=C(CCNC(=O)c1ccco1)Nc1ccccc1OC(F)F | 5.22
8 | CCCC1=Nc2cc(C(=O)NCCCN3CCOCC3)ccc2Sc2ccccc21 | 10.2
9 | CC(Nc1ccc(Cl)cc1)c1cc(Cl)ccc1O (stereo not given) | 7.06
10 | CCOc1ccc(NC(C)c2cc(Cl)ccc2O)cc1 (stereo not given) | 15.5
11 | COC(=O)c1ccc(Nc2nc(-c3ccncc3)nc3ccccc23)cc1 | 4.52
12 | CCN1CCN(C(=O)C2CCN(C(=O)c3cc4sccc4n3CC)CC2)CC1 | 9.89
13 | CN1CCC(N2CCN(c3cccc(C(F)(F)F)c3)CC2)CC1 | 5.09
14 | FC(F)(F)c1cccc(N2Cc3ccccc3C2)c1 | 11.1
15 | O=C(C1CCC1)N1CCN(c2cccc(C(F)(F)F)c2)CC1 | 0.34
16 | O=C(N/N=C/c1ccccc1O)c1cccc(C(F)(F)F)c1 | -1.42
17 | Oc1ccc(N=Nc2cccc(C(F)(F)F)c2)cc1C=Nc1ccc(N2CCOCC2)cc1 | 9.72
18 | FC(F)(F)c1cccc(CN2CCCCCC2)c1 | 26.2
19 | O=C(C1=C(O)C(=O)N(CCN2CCOCC2)C1c1ccccn1)c1cccs1 (stereo not given) | 8.66
20 | COc1cc2c(cc1NC(=O)c1ccc(C)c([N+](=O)[O-])c1)oc1ccccc12 | 8.23
21 | CN(C)S(=O)(=O)c1ccc(C(=O)Nc2cccc(C(=O)O)c2)cc1 | -1.04
22 | CCN(CC(=O)N1CCCCC1)S(=O)(=O)c1ccccc1 | 5.64

Row | SMILES | inhibition [%]
23 | CCOC(=O)C1CCN(C(=O)c2cccc(S(=O)(=O)N3CCc4ccccc43)c2)CC1 | 3.11
24 | CCCCNC(=O)C(CC)Sc1nc2sc(C(=O)OC)c(C)c2c(=O)n1N (stereo not given) | 9.24
25 | CCCCOC(=O)c1nc(Cl)c(Cl)c(N)c1Cl | -9.26
26 | O=C1C=C(Nc2cccc(O)c2)CC(c2ccco2)C1 (stereo not given) | 9.63
27 | O=C1C=C(Nc2ccc(Cl)cc2)CC(c2ccco2)C1 (stereo not given) | 5.91
28 | Oc1[nH]c2ccccc2c1N=Nc1ccc(F)cc1 | 4.29
29 | O=C(O)c1ccc(N=Nc2c(O)[nH]c3ccccc23)cc1 | 5.98
30 | CCN1CCN(S(=O)(=O)c2ccc(S(=O)(=O)NCC3CCCO3)cc2)CC1 (stereo not given) | 1.86
31 | CCN1CCN(C(=O)NC2CCCCC2)CC1 | 30.1
32 | Cc1ccc[n+](CC(=O)c2ccc(Br)cc2)c1C | -7.12
33 | Nc1ccccc1C=C1Cc2ccccc2C1=O | 3.76
34 | CC(C)c1ccc(OCC(=O)NCc2ccco2)cc1 | 6.29
35 | O=C(NCc1ccco1)c1ccc(COc2ccc(Cl)cc2)cc1 | -1.23
36 | Cc1noc(C)c1S(=O)(=O)Nc1ccc2c(c1)C(=O)N([C@H](C)CO)C[C@@H](C)[C@@H](CN(C)Cc1ccc3c(c1)OCO3)O2 | 1.37
37 | CC(=O)Nc1ccc(S(=O)(=O)N2CCC(N3CCCC3)CC2)cc1 | 18.2
38 | Cc1ncc([N+](=O)[O-])n1Cc1cccc2ccccc12 | 5.41
39 | CCCNC(=O)NC(=O)COC(=O)CNS(=O)(=O)/C=C/c1ccccc1 | 6.44
40 | Cn1sc2ccccc2c1=O | 18
41 | O=C(O)c1cn(-c2ccc(F)cc2)c(=O)c2ccccc12 | 8.79
42 | O=c1sc2ccccc2c(=O)n1Cc1ccccc1F | 7.23
43 | O=c1c2ccccc2sn1-c1ccc(S(=O)(=O)N2CCCC2)cc1 | 21.2
44 | COc1ccc(-n2c(=O)c3ccccc3c3ccccc3c2=O)cc1 | 11.5

Row | SMILES | inhibition [%]
45 | Cc1ccc(Cn2c(=O)sc3ccccc3c2=O)cc1 | 5.22
46 | O=C(c1sc2ccccc2c1Cl)N1CCN(c2ccc(F)cc2)CC1 | 3.37
47 | COc1ccc(Cn2c(=O)sc3ccccc3c2=O)cc1 | 3.77
48 | COc1ccc(NC(=O)COC(C)=O)cc1Cl | 3.23
49 | CCOc1ccc(S(=O)(=O)NCCC(=O)NCC(c2cccs2)N(C)C)cc1 (stereo not given) | 8.66
50 | C#CCNc1cc(C)nc2ncnn12 | 1.75
51 | CC(C)CNC(=S)N(CCO)Cc1cc2cc3c(cc2[nH]c1=O)OCO3 | 14.8
52 | CC(=C1SC(=S)NC1=O)c1ccccc1 | -4.42
53 | O=C(/C=N/NC(=O)c1ccc(Cl)cc1Cl)c1ccccc1 | 15
54 | COc1ccccc1-n1c(SCC(=O)NC2CCCCC2)nc2c(c1=O)SCC2 | 12.8
55 | COc1ccc(C(=O)Nc2ccccc2NC(=O)c2ccco2)cc1OC | 11
56 | C/C(=C\C(=O)c1ccc(F)cc1)Nc1ccc(N2CCOCC2)cc1 | 15.3
57 | O=C(NCCNC(=O)Nc1ccc(Cl)cc1)Nc1ccc(Cl)cc1 | 0.54
58 | CCCCNC(=S)Nc1ccc(Cl)cc1 | 8.23
59 | CCOc1ccccc1CNC(=O)C1CCN(c2nn3c(=O)cc(C)nc3s2)CC1 | 10.9
60 | O=[N+]([O-])c1ccc(-n2nnnc2CN2CCOCC2)cc1 | 8.87
61 | COc1ccc2c(c1)c1ccccc1n2C | -2.65
62 | C/C(=N\O)c1ccc2c3ccccc3n(C)c2c1 | 11
63 | Cc1cc(N2CCOCC2)nc(SCc2c(Cl)cccc2Cl)n1 | 8.06
64 | Clc1ccc(CN2CCC(Cc3ccccc3)CC2)cc1 | 14.2
65 | O=C(O)C1CCN(Cc2ccccn2)CC1 | 4.54
